Among the data in PubChem BioAssay are z-score values, retold here.

A number with no mark means an inactive call.

The test can be described thus: resazurin metabolic signal in A549 cells – cell-based, resazurin fluorescence, 24 h, PK04 Diversity Set, profiling panel (AID 1171). Further: test concentration not given here. Particulars: A549 viability, higher = more signal, called active from +8 up or from −8 down. (In general: The colour change of resazurin is a common sign of viable cells or microbes.)
With `CO[C@H]1COC(=O)CC=C[C@H](C)[C@H](OC)COC(=O)[C@@H](C)NC(=O)CC=C[C@@H]1C`, the z-score was 0.691. Then `CCOC(=O)[C@H](Cc1ccccc1)NC(=O)CCC1CC(OC(=O)NCCc2ccc(F)cc2)CC2(CCCC(COC(=O)NCc3cccc(C(F)(F)F)c3)O2)O1` (stereo partly specified), with 1.39.

For `CCOC(=O)NN=C1C[C@@H](O)[C@@H](O)[C@@H]2[C@@H]3C(=O)N(c4ccc(F)cc4F)C(=O)[C@@H]3CC[C@H]12`, the z-score is 0.745. Then `C[C@]12CCC3c4ccc(OCC5CO5)cc4CCC3C1CC[C@@H]2O` (stereo partly specified), with 2.25; and `CCOC(=O)CCN1C(=O)[C@H]2[C@H]3[C@H](O)[C@H](O)CC(=NOCC=C(C)CCC=C(C)C)[C@@H]3CC[C@H]2C1=O`, with -0.23; and `CCOC(=O)[C@H](Cc1ccccc1)NC(=O)CCC1CC(OC(=O)NCc2cccc3ccccc23)CC2(CCCC(COC(=O)NCCOc3ccccc3)O2)O1` (stereo partly specified), with 0.0235.

With `CCOC(=O)[C@H](Cc1ccccc1)NC(=O)CCC1CC(OC(=O)NCc2ccc3c(c2)OCO3)CC2(CCCC(COC(=O)NCCc3ccc(Cl)cc3)O2)O1` (stereo partly specified), the z-score was -0.455.

Consider `O=C(NN=C1C[C@@H](O)[C@@H](O)[C@@H]2[C@@H]3C(=O)N(Cc4ccccc4)C(=O)[C@@H]3CC[C@H]12)OCc1ccccc1`, for which the z-score is 0.288. Take `C[C@@H]1CC[C@H]2C(=O)O[C@@H](CN=[N+]=[N-])CN2[C@H]1c1ccc(Br)cc1`: the z-score was -0.487. Then `COC(=O)CC=C[C@@H](C)[C@@H](C=NOC[C@@H](O)[C@H]1O[C@@H]2OC(C)(C)O[C@@H]2[C@H]1O)OC`, with -0.743. Then `CC(CCN1CCCc2nc(C)c(C)cc21)=NO[C@H](C)c1cn([C@@H]2COC[C@H]2O)nn1`, with -0.294; and `CC(C)(C)N1C(=O)[C@H]2[C@H]3[C@H](O)[C@H](O)CC(=NNC(=O)OCc4ccccc4)[C@@H]3CC[C@H]2C1=O`, with -0.548.

Regarding `COc1cccc([C@H]2Oc3ccc(OC)cc3C(=NO[C@@H](C)c3cc(-c4c(C)cc(C)cc4C)no3)[C@@H]2O)c1`, the z-score was 0.321.

Consider `O=C1C2=CC[C@H]3C(=O)N(C[C@@H]4CCCO4)C(=O)[C@H]3[C@H]2[C@H](O)[C@@H]2O[C@H]12`, for which the z-score is -0.824. Take `CCOC(=O)[C@H](Cc1ccccc1)NC(=O)CCC1CC(OC(=O)NCc2cccc3ccccc23)CC2(CCCC(COC(=O)NCCc3ccc(Cl)cc3)O2)O1` (stereo partly specified): the z-score was 0.895. For the compound `COC(=O)[C@H](C)NC(=O)CCC1CC(OC(=O)NCc2cccc3ccccc23)CC2(CCCC(COC(=O)NCc3cccc(C(F)(F)F)c3)O2)O1` (stereo partly specified), the z-score is -1.16. For `COC(=O)[C@H](C)NC(=O)CCC1CC(OC(=O)NCc2cccc3ccccc23)CC2(CCCC(COC(=O)NCCOc3ccccc3)O2)O1` (stereo partly specified), the z-score is 1.33. Then `CCOC(=O)CCN1C(=O)[C@H]2[C@H]3[C@H](O)[C@H](O)CC(=O)[C@@H]3CC[C@H]2C1=O`, with 0.699; and `C#CCCCON=C1[C@H]2CCn3c(=O)n(Cc4cc5c(cc4Cl)OCO5)c(=O)n3[C@H]2[C@H](O)[C@@H]2O[C@H]12`, with -0.188.

For the compound `COC(=O)[C@H](C)NC(=O)CCC1CC(OC(=O)NCCc2ccc(F)cc2)CC2(CCCC(COC(=O)NCCc3ccccc3OC)O2)O1` (stereo partly specified), the z-score was 0.0778. As for `CCOC(=O)[C@H](Cc1ccccc1)NC(=O)CCC1CC(OC(=O)NCc2ccc3c(c2)OCO3)CC2(CCCC(COC(=O)NCCOc3ccccc3)O2)O1` (stereo partly specified), the figure is 0.198; as for `CCOC(=O)CCN1C(=O)[C@H]2[C@H]3[C@H](O)[C@H](O)CC(=NNC(=O)OCC)[C@H]3CC[C@H]2C1=O`, -0.698. As for `CCN1C(=O)[C@H]2[C@H]3[C@H](O)[C@H](O)CC(=NOCC[C@@H]4C=C[C@H](OC(C)=O)[C@@H](COC(C)=O)O4)[C@@H]3CC[C@H]2C1=O`, the figure is -0.774; as for `O=C1C2=CC[C@H]3C(=O)N(c4ccc(F)cc4F)C(=O)[C@H]3[C@H]2[C@H](O)[C@@H]2O[C@H]12`, -0.0843; as for `COc1ccc(O[C@H]2C=C[C@@H](c3ccccc3)O[C@@H]2COC(=O)CCC(C)=NOC[C@@H](O)COCc2ccco2)cc1`, 0.402. Consider `O=C1C[C@@H](O)[C@@H](O)[C@@H]2[C@@H]3C(=O)N(C4CCCCC4)C(=O)[C@@H]3CC[C@@H]12`, for which the z-score is -0.732.
